The term AC50 denotes the concentration giving half of the maximal activity seen.

This note sets out measurements from PubChem BioAssay (EPA / NIEHS).

Experiment [1] can be described thus: ATG_PBREM_CIS: Attagene CIS-FACTORIAL HepG2 Assay for human Phenobarbital-responsive Enhancer Module (PBREM) (AID 2282955). To be noted: HepG2 PBREM cis-reporter, Attagene multiplexed transcription; actives raise or lower the signal. Put shortly:
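After a 24 h incubation with test chemical, transfected HepG2 cells yield total RNA; reporter-specific RT-PCR products are fluorescently labelled, HpaI-digested and resolved by capillary electrophoresis against ROX size standards.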

For experiment [2], the target named is Paired box protein Pax-6 (Homo sapiens) (UniProt P26367). Put plainly: ATG_Pax6_CIS: Attagene CIS-FACTORIAL HepG2 Assay for human Paired Box 6 (PAX6) (AID 2282956). To be noted: HepG2 CIS-FACTORIAL PAX6 reporter transcription, RNA readout; actives raise or lower the signal. Put shortly: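 HepG2 cells transiently transfected with cis-promoter-driven multiplexed reporter units sensing endogenous transcription factor activity; 24 h chemical exposure. Reporter mRNA quantified by RT-PCR, 6-FAM labelling, HpaI digestion and capillary electrophoresis; bidirectional fit versus DMSO baseline.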
Paired box protein Pax-6 (Homo sapiens), sequence (P26367 whole entry, looked up): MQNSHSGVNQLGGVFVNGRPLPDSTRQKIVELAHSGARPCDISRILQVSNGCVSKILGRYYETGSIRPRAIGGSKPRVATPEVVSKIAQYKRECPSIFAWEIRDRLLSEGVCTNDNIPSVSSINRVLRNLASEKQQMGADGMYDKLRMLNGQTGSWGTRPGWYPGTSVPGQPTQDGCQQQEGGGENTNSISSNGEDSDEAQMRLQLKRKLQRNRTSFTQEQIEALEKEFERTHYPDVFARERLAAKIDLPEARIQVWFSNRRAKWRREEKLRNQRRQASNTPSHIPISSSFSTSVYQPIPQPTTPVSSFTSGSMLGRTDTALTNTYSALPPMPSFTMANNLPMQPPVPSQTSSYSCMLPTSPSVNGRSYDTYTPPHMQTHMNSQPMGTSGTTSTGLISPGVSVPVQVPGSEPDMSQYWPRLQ

Experiment [3] in a line: ATG_PXRE_CIS: Attagene CIS-FACTORIAL HepG2 Assay for human Pregnane X Receptor Element (PXRE) (AID 2282957). The settings on record: HepG2 Attagene CIS-FACTORIAL PXRE reporter, mRNA; actives raise or lower the signal. Put shortly: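 Cis-element reporter mRNA in human hepatoma HepG2 cells is measured 24 h post-dosing by RT-PCR, primer-extension labeling and capillary electrophoresis; gain or loss of signal is fitted relative to DMSO.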

Experiment [4] can be described thus: ATG_RORE_CIS: Attagene CIS-FACTORIAL HepG2 Assay for human RAR-related Orphan Receptor Element (RORE) (AID 2282959). To be noted: HepG2 Attagene cis-factorial RORE reporter, mRNA; actives raise or lower the signal. Put shortly:
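Fluorescence intensity of reporter-specific cDNA fragments, separated by capillary electrophoresis, gives the signal. Source: HepG2 liver cells transiently transfected with cis-element reporters and exposed 24 h; DMSO-normalized bidirectional fit.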

Experiment [5] is described as follows: ATG_Sox_CIS: Attagene CIS-FACTORIAL HepG2 Assay for human SRY-box transcription factor (SOX) (AID 2282960). To be noted: HepG2 Attagene cis-factorial SOX reporter, mRNA; actives raise or lower the signal. Put shortly:
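After 24 h of chemical treatment, transfected HepG2 reporter cells are lysed for total RNA. Transcript levels come from RT-PCR with labelled primer extension and capillary electrophoresis, analysed bidirectionally versus DMSO.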

Experiment [6] deals with Transcription factor Sp1 (Homo sapiens) (UniProt P08047). Put plainly: ATG_Sp1_CIS: Attagene CIS-FACTORIAL HepG2 Assay for human Specificity Protein 1 (Sp1) (AID 2282961). The settings on record: HepG2 Sp1 cis-reporter transcription, actives raise or lower the signal. Put shortly:
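Sp1-driven reporter mRNA, read as capillary electrophoresis fluorescence after RT-PCR, in transiently transfected HepG2 cells dosed for 24 h; signal change in either direction relative to DMSO.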

Experiment [7] is described as follows: ATG_SREBP_CIS: Attagene CIS-FACTORIAL HepG2 Assay for human Sterol Regulatory Element Binding (SREBP) (AID 2282962). To be noted: HepG2 Attagene cis-factorial SREBP reporter, mRNA; actives raise or lower the signal. Put shortly: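 HepG2 cells transiently transfected with multiplexed cis-promoter reporter units sensing endogenous transcription factors; reporter mRNA measured 24 h after dosing by RT-PCR, 6-FAM labeling, HpaI digestion and capillary electrophoresis. Bidirectional fit versus DMSO.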

The target of experiment [8] is Signal transducer and activator of transcription 3 (Homo sapiens) (UniProt P40763). The experiment can be described thus: ATG_STAT3_CIS: Attagene CIS-FACTORIAL HepG2 Assay for human Signal Transducer and Activator of Transcription 3 (STAT3) (AID 2282963). To be noted: HepG2, Attagene cis-factorial STAT3 reporter transcription; actives raise or lower the signal. Put shortly: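 Endogenous STAT3-responsive cis-element activity was read in transiently transfected HepG2 cells after 24 h treatment. Reporter transcripts were quantified via RT-PCR and capillary electrophoresis, with DMSO as negative control and bidirectional curve fitting.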
Signal transducer and activator of transcription 3 (Homo sapiens), sequence (P40763 whole entry, looked up): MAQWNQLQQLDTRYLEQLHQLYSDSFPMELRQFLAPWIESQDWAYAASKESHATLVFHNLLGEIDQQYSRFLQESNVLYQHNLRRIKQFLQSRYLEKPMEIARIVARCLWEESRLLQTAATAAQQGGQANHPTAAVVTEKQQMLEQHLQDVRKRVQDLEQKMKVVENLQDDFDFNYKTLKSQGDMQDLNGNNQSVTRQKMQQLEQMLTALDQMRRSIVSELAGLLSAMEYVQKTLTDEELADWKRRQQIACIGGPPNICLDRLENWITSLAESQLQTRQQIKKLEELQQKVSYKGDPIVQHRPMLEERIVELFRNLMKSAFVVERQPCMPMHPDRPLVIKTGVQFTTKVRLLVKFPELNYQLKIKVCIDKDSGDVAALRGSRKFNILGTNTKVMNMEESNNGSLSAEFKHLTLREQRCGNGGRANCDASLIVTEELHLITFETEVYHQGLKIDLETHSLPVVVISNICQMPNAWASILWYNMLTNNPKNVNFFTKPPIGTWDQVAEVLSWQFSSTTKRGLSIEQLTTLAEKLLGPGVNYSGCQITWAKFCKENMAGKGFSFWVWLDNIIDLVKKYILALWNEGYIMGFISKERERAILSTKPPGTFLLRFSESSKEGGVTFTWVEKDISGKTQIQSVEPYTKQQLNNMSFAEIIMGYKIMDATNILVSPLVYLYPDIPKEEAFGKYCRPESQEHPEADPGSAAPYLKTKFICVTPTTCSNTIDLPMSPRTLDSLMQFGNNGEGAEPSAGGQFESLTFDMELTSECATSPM

The nature of experiment [9]: ATG_TA_CIS: Attagene CIS-FACTORIAL HepG2 Assay for human TA Basal Promoter (AID 2282964). To be noted: HepG2 Attagene CIS-factorial TA basal promoter reporter; actives raise or lower the signal. Put shortly:
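Multiplexed mRNA reporter assay, HepG2, 24 h. Reporter cDNA amplified, 6-FAM primer-extended, HpaI-cut, CE-sized; DMSO = negative control and baseline.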

A short description of experiment [10]: ATG_TCF_b_cat_CIS: Attagene CIS-FACTORIAL HepG2 Assay for human T-Cell-Factor with beta-catenin (TCF/b-cat) (AID 2282965). To be noted: HepG2 TCF/beta-catenin cis-reporter transcription, actives raise or lower the signal. Put shortly: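 Endogenous transcription factor activity is captured through cis-promoter reporter constructs transiently introduced into human HepG2 liver cells. Induced reporter mRNA is measured after 24 h and fitted bidirectionally relative to DMSO.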

Experiment [11] can be described thus: ATG_TAL_CIS: Attagene CIS-FACTORIAL HepG2 Assay for human TAL Basal Promoter (AID 2282966).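 Note: background control endpoint measuring basal TAL promoter reporter mRNA not a specific factor.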 The settings on record: HepG2 Attagene cis-factorial TAL promoter reporter; actives raise or lower the signal. Put shortly: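 In this cell-based multiplex, HepG2 liver cells bearing cis-promoter reporter constructs are dosed for 24 hours. Total RNA is reverse-transcribed and amplified, labelled fragments are sized by capillary electrophoresis, and signal changes are fitted bidirectionally versus DMSO.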

A short description of experiment [12]: ATG_TGFb_CIS: Attagene CIS-FACTORIAL HepG2 Assay for human Transforming Growth Factor (TGF) (AID 2282967). The settings on record: HepG2 Attagene CIS TGFb reporter, mRNA transcription; actives raise or lower the signal. Put shortly: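 Transcript-level reporter readout: HepG2 transfectants, 24 h exposure, RNA to cDNA, reporter-specific PCR, fluorescent primer extension, capillary sizing against ROX standards. Gain- or loss-of-signal relative to DMSO.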

The nature of experiment [13]: ATG_VDRE_CIS: Attagene CIS-FACTORIAL HepG2 Assay for human Vitamin D Receptor Element (VDRE) (AID 2282968). The settings on record: HepG2 VDRE cis-reporter transcription, actives raise or lower the signal. Put shortly:
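Reporter mRNA induction, quantified by capillary electrophoresis of fluorescently labelled RT-PCR products, was read 24 h after dosing HepG2 cells carrying transiently transfected cis-regulated reporter units; gain or loss relative to DMSO.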

Experiment [14] has as its target Nuclear receptor subfamily 1 group I member 3 (Homo sapiens) (UniProt Q14994). Put plainly: ATG_CAR_TRANS: Attagene TRANS-FACTORIAL HepG2 Assay for human Constitutive Androstane Receptor (CAR) (AID 2282969; active = hit-call score of the fitted dose curve at least 0.9, where 1 is the maximum;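 note: activators raise reporter mRNA above DMSO so AC50 marks induction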). The settings on record: HepG2 Attagene TRANS-FACTORIAL CAR reporter. Put shortly: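 Readout is reporter mRNA induction, quantified by fluorescent primer extension and capillary electrophoresis after RT-PCR. Cells were HepG2 transiently carrying chimeric NR-Gal4 constructs with GAL4-UAS reporters, treated for 24 h; activity scored upward from DMSO.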

Experiment [15] addresses Estrogen receptor (Homo sapiens) (UniProt P03372). Put plainly: ATG_ERa_TRANS: Attagene TRANS-FACTORIAL HepG2 Assay for human Estrogen Receptor alpha (ERa) (AID 2282970; active = hit-call score of the fitted dose curve at least 0.9, where 1 is the maximum). The settings on record: HepG2 Attagene TRANS ERa GAL4 reporter, mRNA. Put shortly: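 After 24 h of compound treatment, RNA from HepG2 cells bearing transfected GAL4-UAS reporter constructs is converted to cDNA, amplified and fluorescently labelled. Capillary electrophoresis resolves the ERa-linked reporter; DMSO serves as negative control.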

For experiment [16], the target named is Steroid hormone receptor ERR1 (Homo sapiens) (UniProt P11474). Put plainly: ATG_ERRa_TRANS: Attagene TRANS-FACTORIAL HepG2 Assay for human Estrogen-Related Receptor alpha (ERRa) (AID 2282971; active = hit-call score of the fitted dose curve at least 0.9, where 1 is the maximum). To be noted: HepG2 Attagene TRANS reporter, ERRa transactivation. Put shortly: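 Transfected HepG2, 24 h dosing, ERRa-Gal4 chimera driving GAL4-UAS reporter. Readout: reporter mRNA via RT-PCR plus capillary electrophoresis (fluorescence). Positive direction vs DMSO control.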
Steroid hormone receptor ERR1 (Homo sapiens), sequence (P11474 whole entry, looked up, the tested form may be a part): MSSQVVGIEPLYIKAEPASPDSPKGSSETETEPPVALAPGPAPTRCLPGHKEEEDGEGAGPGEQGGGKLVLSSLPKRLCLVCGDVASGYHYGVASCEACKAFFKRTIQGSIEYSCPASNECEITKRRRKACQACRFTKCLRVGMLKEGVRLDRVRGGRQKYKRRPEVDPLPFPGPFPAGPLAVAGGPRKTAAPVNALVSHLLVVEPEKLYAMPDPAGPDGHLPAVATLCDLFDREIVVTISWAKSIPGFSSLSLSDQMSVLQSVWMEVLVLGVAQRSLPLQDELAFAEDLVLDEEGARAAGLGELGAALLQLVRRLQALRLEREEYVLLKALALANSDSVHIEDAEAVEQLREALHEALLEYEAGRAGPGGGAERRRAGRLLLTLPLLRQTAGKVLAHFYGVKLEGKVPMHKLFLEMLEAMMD

Experiment [17] deals with X-box-binding protein 1 (Homo sapiens) (UniProt P17861). The experiment can be described thus: ATG_Xbp1_CIS: Attagene CIS-FACTORIAL HepG2 Assay for human X-box Binding Protein 1 (XBP1) (AID 2282972). The settings on record: HepG2 XBP1 cis-element reporter, Attagene multiplex; actives raise or lower the signal. Put shortly: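 HepG2 cells transiently transfected with multiple cis-element reporter units report endogenous TF activity; 24 h exposure, then reporter mRNA measured by RT-PCR, 6-FAM labelling, HpaI digestion and capillary electrophoresis. Bidirectional fitting versus DMSO.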
X-box-binding protein 1 (Homo sapiens), sequence (P17861 whole entry, looked up): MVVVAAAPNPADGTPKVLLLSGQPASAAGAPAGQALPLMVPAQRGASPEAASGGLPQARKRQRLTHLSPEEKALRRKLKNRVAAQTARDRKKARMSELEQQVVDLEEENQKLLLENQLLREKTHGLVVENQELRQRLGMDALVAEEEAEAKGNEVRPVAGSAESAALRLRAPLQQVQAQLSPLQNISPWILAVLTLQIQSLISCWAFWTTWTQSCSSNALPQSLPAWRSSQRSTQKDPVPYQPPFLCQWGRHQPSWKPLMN

Experiment [18] can be described thus: ATG_Hpa5_TRANS: Attagene TRANS-FACTORIAL HepG2 Assay for human GAL4-Hpa5 Hepatocyte Transcription Factor Basal Promoter (AID 2282975; active = hit-call score of the fitted dose curve at least 0.9, where 1 is the maximum;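 note: hits are increases in reporter mRNA over DMSO baseline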). The settings on record: HepG2 Attagene GAL4-Hpa5 transcription reporter. Put shortly: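 Basal-promoter GAL4 background control within the HepG2 trans-factorial panel of transiently transfected reporter units. Reporter mRNA is measured 24 h after dosing by RT-PCR and capillary electrophoresis, fitted for gain of signal versus DMSO.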

Experiment [19] deals with Androgen receptor (Homo sapiens) (UniProt P10275). The experiment can be described thus: ATG_AR_TRANS: Attagene TRANS-FACTORIAL HepG2 Assay for human Androgen Receptor (AR) (AID 2282973; active = hit-call score of the fitted dose curve at least 0.9, where 1 is the maximum). To be noted: HepG2 Attagene TRANS-FACTORIAL AR reporter transcription. Put shortly:
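Readout is reporter transcript abundance, quantified by fluorescent RT-PCR products separated on capillary electrophoresis. Human HepG2 liver cells carried transiently transfected NR-Gal4 chimera plus GAL4-UAS reporter constructs and were dosed for 24 h; activity scored upward versus DMSO.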

Several values for one entry are separate records, joined by “and”; a condition that tells them apart may be missing. Identical values can stand only once. Inconclusive results are not listed. More than one record can exist for a structure, and the calls need not agree. Activity calls are given as the source filed them. Rule for the calls, unless noted: active = hit-call score of the fitted dose curve at least 0.9, where 1 is the maximum; inactive = score below 0.9.

Nuclear receptor subfamily 1 group I member 3 (Homo sapiens), sequence (Q14994 whole entry, looked up, the tested form may be a part): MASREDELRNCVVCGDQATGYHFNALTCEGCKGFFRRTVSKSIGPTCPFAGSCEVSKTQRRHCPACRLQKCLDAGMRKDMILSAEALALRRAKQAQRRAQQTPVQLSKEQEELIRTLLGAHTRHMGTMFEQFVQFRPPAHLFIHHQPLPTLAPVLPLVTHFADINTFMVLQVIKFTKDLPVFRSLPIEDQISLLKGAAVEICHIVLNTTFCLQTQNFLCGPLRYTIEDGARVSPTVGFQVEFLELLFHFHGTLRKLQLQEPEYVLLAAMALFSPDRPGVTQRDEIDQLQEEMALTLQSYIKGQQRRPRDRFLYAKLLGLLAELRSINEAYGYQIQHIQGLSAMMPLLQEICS
Estrogen receptor (Homo sapiens), sequence (P03372 whole entry, looked up, the tested form may be a part): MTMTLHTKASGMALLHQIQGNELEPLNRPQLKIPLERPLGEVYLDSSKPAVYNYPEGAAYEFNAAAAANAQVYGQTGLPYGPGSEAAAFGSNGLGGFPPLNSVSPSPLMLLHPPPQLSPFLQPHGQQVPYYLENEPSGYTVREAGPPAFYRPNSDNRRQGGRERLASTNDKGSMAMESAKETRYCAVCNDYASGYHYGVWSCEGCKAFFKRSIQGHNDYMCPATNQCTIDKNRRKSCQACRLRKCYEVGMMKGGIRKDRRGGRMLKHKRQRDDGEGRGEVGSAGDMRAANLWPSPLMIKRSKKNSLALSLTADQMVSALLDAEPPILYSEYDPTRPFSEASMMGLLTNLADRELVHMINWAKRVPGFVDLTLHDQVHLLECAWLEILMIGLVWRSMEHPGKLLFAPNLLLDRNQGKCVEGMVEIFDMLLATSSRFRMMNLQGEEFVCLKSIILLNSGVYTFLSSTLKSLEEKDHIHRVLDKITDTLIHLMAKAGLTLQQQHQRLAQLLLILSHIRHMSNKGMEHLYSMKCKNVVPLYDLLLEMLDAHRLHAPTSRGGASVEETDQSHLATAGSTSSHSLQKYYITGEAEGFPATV
Transcription factor Sp1 (Homo sapiens), sequence (P08047 whole entry, looked up): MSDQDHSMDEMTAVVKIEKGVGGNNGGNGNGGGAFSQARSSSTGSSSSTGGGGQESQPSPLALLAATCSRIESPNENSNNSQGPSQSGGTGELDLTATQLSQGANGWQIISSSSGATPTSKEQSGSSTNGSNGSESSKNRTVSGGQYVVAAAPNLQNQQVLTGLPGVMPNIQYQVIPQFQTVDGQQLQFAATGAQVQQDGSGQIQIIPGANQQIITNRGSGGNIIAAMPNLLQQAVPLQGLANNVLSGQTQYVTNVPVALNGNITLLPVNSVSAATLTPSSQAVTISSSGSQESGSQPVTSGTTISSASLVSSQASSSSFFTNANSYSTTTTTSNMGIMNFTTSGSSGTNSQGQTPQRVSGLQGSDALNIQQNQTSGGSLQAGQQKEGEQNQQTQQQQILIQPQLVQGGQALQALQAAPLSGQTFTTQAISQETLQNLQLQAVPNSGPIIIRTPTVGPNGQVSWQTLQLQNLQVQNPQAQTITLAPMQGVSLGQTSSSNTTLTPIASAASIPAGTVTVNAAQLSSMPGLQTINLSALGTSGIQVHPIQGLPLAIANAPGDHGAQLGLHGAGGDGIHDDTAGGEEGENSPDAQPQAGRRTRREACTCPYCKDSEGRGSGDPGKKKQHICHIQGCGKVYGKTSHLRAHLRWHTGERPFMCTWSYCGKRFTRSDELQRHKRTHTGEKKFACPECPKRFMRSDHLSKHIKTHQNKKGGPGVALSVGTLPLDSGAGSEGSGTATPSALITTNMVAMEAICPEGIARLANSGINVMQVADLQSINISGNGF
Androgen receptor (Homo sapiens), sequence (P10275 whole entry, looked up, the tested form may be a part): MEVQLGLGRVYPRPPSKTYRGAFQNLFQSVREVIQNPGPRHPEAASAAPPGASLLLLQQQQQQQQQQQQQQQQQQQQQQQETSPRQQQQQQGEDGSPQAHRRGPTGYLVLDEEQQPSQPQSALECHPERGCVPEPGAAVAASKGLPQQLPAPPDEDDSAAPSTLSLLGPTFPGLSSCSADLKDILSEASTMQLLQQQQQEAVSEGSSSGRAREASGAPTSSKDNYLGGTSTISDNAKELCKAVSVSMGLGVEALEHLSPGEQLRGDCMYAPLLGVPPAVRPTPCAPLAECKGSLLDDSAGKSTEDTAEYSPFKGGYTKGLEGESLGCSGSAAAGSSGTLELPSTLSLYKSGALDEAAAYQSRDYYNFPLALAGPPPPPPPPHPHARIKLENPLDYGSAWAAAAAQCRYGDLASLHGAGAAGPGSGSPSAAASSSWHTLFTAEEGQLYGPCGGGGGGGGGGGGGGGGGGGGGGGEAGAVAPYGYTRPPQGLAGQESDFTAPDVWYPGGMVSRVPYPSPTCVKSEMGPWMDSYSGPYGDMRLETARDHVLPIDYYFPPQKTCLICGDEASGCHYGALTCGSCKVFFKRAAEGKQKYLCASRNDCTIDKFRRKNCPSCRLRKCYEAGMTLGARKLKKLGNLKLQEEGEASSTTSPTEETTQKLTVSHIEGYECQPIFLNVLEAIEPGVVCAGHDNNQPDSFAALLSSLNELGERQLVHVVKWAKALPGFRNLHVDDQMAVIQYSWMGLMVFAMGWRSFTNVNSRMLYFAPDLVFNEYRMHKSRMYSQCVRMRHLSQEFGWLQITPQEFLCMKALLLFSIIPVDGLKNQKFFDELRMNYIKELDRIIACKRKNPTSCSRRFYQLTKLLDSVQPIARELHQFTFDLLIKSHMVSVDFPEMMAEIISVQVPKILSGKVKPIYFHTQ

As for `COC(=O)c1ccccc1C(=O)OC`, the result in experiment [1], in experiment [2], in [4], in [5], in [6] and in experiment [7] was inactive. Besides, the result in experiment [8], in experiment [9], in [10], in [11], in experiment [12] and in experiment [13] was inactive. In addition, the compound was called inactive in experiment [14], in experiment [15], in [16] and in experiment [17]. The half-maximal activity concentration (AC50) in [3] was 32.8 µM (active).
Regarding `CNC(=O)ON=CC(C)(C)SC`, the compound was called inactive in experiment [2], in experiment [3], in experiment [4], in experiment [5], in experiment [6] and in experiment [7]. In addition, the compound was classed as inactive in [8], in experiment [9], in [10], in experiment [11], in [12] and in [15]. Also, the compound was classed as inactive in experiment [16], in experiment [17] and in experiment [18].
Turning to `CCCCNC(=O)OCC#CI`, the AC50 in experiment [2] was 32.7 µM (active); in experiment [3], 48.6 µM (active) and 1.56 µM (active) and 1.73 µM (active); in experiment [4] it was 27.3 µM (active); in experiment [5] it was 26.5 µM (active); in experiment [6], 31.9 µM (active); in [8], 60.2 µM (active). The half-maximal activity concentration (AC50) was 26.8 µM (active) in experiment [10]; 25.4 µM (active) in experiment [12]; 37 µM (active) in [13]; 25.4 µM (active) in experiment [15]; 45.5 µM (active) in experiment [17]. The call in [2], in experiment [4], in experiment [5], in experiment [6], in [7] and in experiment [8] was inactive. The call in [10], in experiment [11], in experiment [12], in [13], in [14] and in experiment [15] was inactive. Besides, the call in experiment [16], in [17] and in experiment [18] was inactive.
Turning to `Oc1ccccc1-c1ccccc1`, the AC50 in [2] is 57.7 µM (active); in experiment [3], 13.5 µM (active) and 3.11 µM (active); in [5] it was 46 µM (active); in experiment [6] it was 50 µM (active); in [12], 87.5 µM (active); in [13], 38.4 µM (active). In addition, the AC50 in experiment [15] was 31.1 µM (active) and 27.8 µM (active). In addition, the compound was called inactive in [2], in [5], in experiment [6], in [8], in experiment [9] and in [10]. Further, the compound was classed as inactive in experiment [11], in [12], in experiment [13], in experiment [14] and in [17].
On to `Fc1ccc(Oc2ccnc3cc(Cl)cc(Cl)c23)cc1`, for which the result in experiment [1], in experiment [2], in experiment [3], in experiment [4], in experiment [5] and in experiment [6] was inactive. The compound was classed as inactive in experiment [8], in [10], in [11], in experiment [12], in experiment [13] and in experiment [14]. Further, the compound was called inactive in experiment [15], in [17] and in experiment [18].
With `CCOC(=O)CC(SP(=S)(OC)OC)C(=O)OCC` (stereo not given), the AC50 was 100 µM (active) in experiment [2]; 2.27 µM (active) and 12.2 µM (active) in experiment [3]; 150 µM (active) in experiment [4]; 0.00921 µM (active) in experiment [11]; 20.2 µM (active) and 29.4 µM (active) in [13]; 68 µM (active) and 32.4 µM (active) in experiment [15]. Further, the AC50 in experiment [17] is 100 µM (active). In addition, the result in [2], in [4], in experiment [5], in [6], in [8] and in [9] was inactive. In addition, the compound was called inactive in experiment [10], in experiment [11], in [12], in experiment [14], in experiment [17] and in experiment [19].
